# Data published in PMC6919601, “Identification of Plasmodium dipeptidyl aminopeptidase allosteric inhibitors by high throughput screening” (PLoS ONE, 2019).
# Out of some 110,000 compounds screened, about 230 (0.21%) showed an effect of 50% or more. Shown is part of a subset that was picked to be rich in strong results.
# Biological target: DPAP1 (Plasmodium falciparum, UniProt Q8IIJ9)
# Assay: primary screen, percent inhibition; read by cleavage of a fluorogenic dipeptide substrate; higher = more effect of the substance
# Parameters: species or system P. falciparum D10 trophozoite lysates; single well
# 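Further: 30 min substrate incubation versus DMSO and 10 µM JCP410 controls.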
# Sequence of DPAP1 (Q8IIJ9 whole entry, looked up): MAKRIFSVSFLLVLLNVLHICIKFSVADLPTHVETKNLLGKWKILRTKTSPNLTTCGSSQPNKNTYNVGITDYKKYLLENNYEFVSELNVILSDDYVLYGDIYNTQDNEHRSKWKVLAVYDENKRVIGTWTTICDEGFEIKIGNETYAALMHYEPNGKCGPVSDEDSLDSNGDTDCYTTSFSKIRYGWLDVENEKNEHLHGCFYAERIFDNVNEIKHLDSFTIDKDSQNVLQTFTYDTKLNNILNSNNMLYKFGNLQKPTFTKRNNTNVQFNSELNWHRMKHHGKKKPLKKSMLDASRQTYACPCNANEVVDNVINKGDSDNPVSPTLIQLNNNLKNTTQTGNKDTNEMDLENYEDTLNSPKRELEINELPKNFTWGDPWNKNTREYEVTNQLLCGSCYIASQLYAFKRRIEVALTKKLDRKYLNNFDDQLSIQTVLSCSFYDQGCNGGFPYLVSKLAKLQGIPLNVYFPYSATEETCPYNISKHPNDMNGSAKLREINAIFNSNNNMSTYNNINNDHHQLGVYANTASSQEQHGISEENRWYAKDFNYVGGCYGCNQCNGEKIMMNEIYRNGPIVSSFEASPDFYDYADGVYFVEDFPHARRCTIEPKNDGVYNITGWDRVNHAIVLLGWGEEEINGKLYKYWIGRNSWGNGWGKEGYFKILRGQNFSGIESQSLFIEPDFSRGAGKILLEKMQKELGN
row,SMILES,% Inhibition @ 10 uM [%]
1,CCN1CCc2c(sc3nc(S)nc(N)c23)C1,42.8
2,O=C1NC(=S)NC(=O)C1=Cc1ccccc1OCCO,-6.17
3,CC(C)CCOc1ccc(C(=O)CCNC(CC(C)C)C(=O)O)cc1 (centres unmarked),30.1
4,CC(=O)c1ccc(NC(=O)C(C)Oc2ccccc2C)cc1 (centres unmarked),-5.92
5,CN(C)CC1CSCCC1(O)c1cccc(O)c1 (centres unmarked),-15.4
6,Cn1c2ccc(F)cc2c2nnc(S)nc21,74
7,N#CC1=C(N)SC(N)=C(C#N)C1c1cccnc1,0.731
8,O=C(CNS(=O)(=O)c1ccc(Br)s1)N1CC=C(c2ccccc2)CC1,3.27
9,COc1ccccc1CNC(=O)Nc1noc2c1COc1ccccc1-2,-0.539
10,Cc1nn2c3ccccc3nc2c2ccccc12,5.3
11,COCCNC(=O)c1sc2ncn(CC(=O)N3CCC(C)CC3)c(=O)c2c1C,-2.17
12,N#CC1=C(N)SC(N)=C(C#N)C1c1cccs1,40.6
13,CCc1nn(-c2cc(Oc3ccc(C)cc3)ncn2)c(N)c1C(N)=O,60.5
14,COc1ccc(C2=N/C(=C\c3cccs3)C(=O)O2)cc1,11.6
15,COCCCNC(=O)c1cnn2c(C(F)(F)F)cc(-c3cccs3)nc12,-2.26
16,CCOc1cc(C2c3c(oc4ccccc4c3=O)C(=O)N2c2nc(C)c(C(=O)OC)s2)ccc1O (centres unmarked),69.6
17,O=C(NCCc1ccccc1)C1CCCN(S(=O)(=O)c2cccc3cccnc23)C1 (centres unmarked),-4.69
18,Cc1ccccc1N1C(=O)/C(=C\c2c(C)[nH]c3ccccc23)C(=O)NC1=S,4.15
19,O=C(Cn1ncc2c3ccccc3nc-2c1O)N1CCC(c2ccccc2)C1 (centres unmarked),2.36
20,Cc1ccc(Oc2cc(-n3nc(C)c(C(N)=O)c3N)ncn2)cc1,-0.795
21,Cc1ccc(OCCNC(=O)Cn2cnc3c(=O)n(C)c(=O)n(C)c32)cc1C,-9.26
22,Cc1ccnc(NC(=O)c2ccc(-c3ccccc3)s2)c1,4.4
23,CCOC(=O)N1CCN(C(=O)CSc2nnc(Cc3cccn3C)n2-c2ccc(OC)cc2)CC1,-5.76
24,O=[N+]([O-])c1ccc(S(=O)(=O)n2cnc3ccccc32)cc1,2.81
25,COc1ccccc1CNC(=O)c1noc2c1CSc1ccccc1-2,62.7
26,O=C(CSc1nc2ccccc2o1)N1CCN(c2nnc(-c3ccccc3)c3ccccc23)CC1,2.46

row,SMILES,% Inhibition @ 10 uM [%]
1,Cc1cc(Oc2nc3ccccn3c(=O)c2/C=C(\C#N)c2nc3ccccc3[nH]2)ccc1Cl,92.2
2,Cc1cc(-c2ccc(N)cc2)nc2ccc3ccccc3c12,52.7
3,CCOc1ccc(-c2cc(C)n3nc(C(=O)NCc4ccco4)cc3n2)cc1,0.221
4,COc1ccc2c(CNCc3ccccc3C)c(C(=O)O)n(Cc3ccc(F)cc3)c2c1,-4.16
5,Cc1nsc2ccc3ccccc3c12,3.36
6,O=c1c2c3c(sc2[nH]c(=S)n1-c1ccccc1)CC1(CCCCC1)CC3,0.774
7,CCOc1c(/C=C2/S/C(=N\c3ccccc3)N(C)C2=O)cccc1OC,1.57
8,COc1cc(C(=O)NCc2nnc(SCC(=O)NC3CCCCC3)o2)cc(OC)c1OC,1.64
9,O=C(Cc1nnc(-c2ccc(Br)cc2)o1)NC1CCN(Cc2ccccc2)CC1,2.28
10,CC1CCN(S(=O)(=O)c2ccc(NC(=O)C(C)(C)C)cc2)CC1,-6.17
11,COc1ccc(C2C3CCc4ccc(OC)cc4C3=NN2/C(C)=C/C(C)=O)cc1 (centres unmarked),22.9
12,Cn1c(=O)c2c(nc(CN3CCc4ccccc4C3)n2CCc2ccccc2)n(C)c1=O,2
13,Nc1c(C(=O)Nc2nccs2)sc2nc(-c3cccs3)cc(C(F)(F)F)c12,76.8
14,OC1(c2ccc(Br)cc2)CCN(Cc2cccc(Cl)c2)CC1,-3.6
15,CC1=C(C(=O)Nc2ccc(Br)cc2)C(c2ccc(Cl)cc2)NC(=O)N1 (centres unmarked),1.35
16,COc1ccc(CC(=O)Nc2sc3c(c2C(N)=O)CCCCC3)cc1OC,57
17,COc1ccc(C2CC(=O)N3CN(Cc4ccccc4)CSC3=C2C#N)c(OC)c1 (centres unmarked),32.1
18,N#Cc1c(-c2ccccc2)cc(C(F)F)nc1S,76.3
19,O=C(CCCC(=O)c1ccccc1)NC(c1ccccc1)c1ccccc1,-1.46
20,c1ccc2nc3c(nc2c1)[nH]c1ccccc13,-1.8
21,Cc1ccccc1-c1ccccc1N,-0.305
22,CC(C)CCNC(=O)c1noc2c1COc1ccccc1-2,88.5
23,CC(C)n1c(-c2ccccc2)nc2ccccc21,-0.769
24,COc1cc(C)c2c(=O)c(Oc3ccccc3)c(C(F)(F)F)oc2c1,-5.69
25,COc1ccc(OC)c(NC(=O)c2ccc(OC(C)C)cc2)c1,-1.88
26,O=C(c1ccco1)N1CCN(c2nc3ccccc3n3nnnc23)CC1,2.76

row,SMILES,% Inhibition @ 10 uM [%]
1,C=CCOc1ccc(C(=O)C2=C(O)C(=O)N(c3ccccn3)C2c2ccc(F)cc2)cc1 (centres unmarked),2.86
2,O=C1C(Sc2ccccc2)=C(O)c2cccc3cccc1c23,68.7
3,Cc1ccc(-c2nc(CSCC(=O)Nc3cc(C)on3)c(C)o2)cc1,-2.14
4,Cc1ccc(-c2csc(N)n2)cc1,20.7
5,Cc1ccc(C)c(-c2csc(NC(=O)CSc3ccccc3)c2C(N)=O)c1,1.02
6,Cn1nc(C(=O)NCc2cccnc2)c2c1-c1ccccc1SC2,36.1
7,Cc1cc(C)n(CC(O)Cn2c3ccccc3c3ccccc32)c(=O)n1 (centres unmarked),80.2
8,Cc1c(CNC(=O)c2cc(-c3ccccc3)nc3ccc(Br)cc23)cnn1C,-2.9
9,Fc1ccc2c(c1)c1nnc(S)nc1n2CCc1ccccc1,10.9
10,Cc1cc(C)c2oc(C(=O)Nc3nnc(C)s3)cc(=O)c2c1,-3.24
11,Cc1ccc(OCC(=O)Nc2ccccc2)c(C)c1,78
12,O=C1/C(=C/c2ccc(F)cc2)CCC1C1CCCC1 (centres unmarked),23.4
13,CCc1nnc(NC(=O)c2sc3nc(-c4cccs4)cc(C(F)(F)F)c3c2N)s1,0.487
14,CC1CCN(C(=O)Cn2cnc3c(nnn3Cc3ccccc3F)c2=O)CC1,24
15,CCOC(=O)/C=C(\C)N1N=C2c3cc(OC)ccc3CCC2C1c1ccccc1 (centres unmarked),2
16,CP(=O)(O)c1nc2ccccc2s1,-2.44
17,Cc1ccc(CNS(=O)(=O)c2cn(C)cn2)cc1,1.47
18,CCSC1=NSC2=NC(=O)/C(=C\c3c(C)[nH]c4ccccc34)C(=N)N12,4.79
19,N#Cc1cnn(-c2cc(Oc3ccccc3)nc(-c3ccccc3)n2)c1N,-0.941
20,Cc1cccc(Nc2nc(-c3sc(N)nc3C)cs2)c1,2.7
21,O=C(c1sc(N2CCOCC2)nc1-c1ccccc1)c1c[nH]c2ccccc12,72.2
22,Cc1ccc(C2CC(=O)N3CN(CCc4ccccc4)CSC3=C2C#N)cc1 (centres unmarked),64
23,CCC1CCC(NCc2ccncc2)CC1 (centres unmarked),-3.42
24,O=c1c2c3c(sc2[nH]c(=S)n1-c1ccc(Cl)cc1)CCC3,62.5
25,Cc1ccc(-c2cc(C(F)F)n3ncc(C(=O)NC(C)c4ccccc4)c3n2)cc1 (centres unmarked),0.778
26,COc1ccc2nc3sc(C(=O)NCCN4CCOCC4)cc3cc2c1,3.07

row,SMILES,% Inhibition @ 10 uM [%]
1,CCc1c(C#N)c(S)nc(C)c1C(=O)Nc1ccccc1,55
2,COC(=O)c1cc(OC)c(S(=O)(=O)NCc2ccccc2)cc1OC,-2.28
3,Cc1nc2scc(C)n2c(=O)c1S(=O)(=O)N1CCc2ccccc2C1,-0.984
4,CCCCn1c2ccc(C)cc2c2nnc(S)nc21,61
5,COc1ccc(-c2cc(-c3ccccc3)nc(N3CCOCC3)n2)cc1OC,-2.6
6,CCC1CCC(NCCN(C)C)CC1 (centres unmarked),-3.42
7,COc1ccc(C2N=C(NO)c3ccccc3N2)cc1 (centres unmarked),-0.424
8,COCCCNC(=O)c1noc2c1COc1ccc(C)cc1-2,5.1
9,COc1cc(C2C(C#N)=C(N)OC3=C2C(=O)CCC3)ccc1OCC(=O)Nc1ccc(C)cc1C (centres unmarked),0.851
10,CN(C)c1ccc(-c2c(C#N)c(N)nc(S)c2C#N)cc1,7.55
11,O=C(NC1CCCC1)N(Cc1ccc2c(c1)OCO2)C1CCN(Cc2ccccc2)CC1,-1.41
12,CC1=C(C)CC(C(=O)Nc2cccc(F)c2)C(C(=O)O)C1 (centres unmarked),-2.22
13,CC(=O)c1cccc(NS(=O)(=O)c2ccc(Oc3ccccc3Cl)cc2)c1,-3.87
14,Cc1ccc2nc(O)c3cc(C(=O)NCCc4ccsc4)sc3c2c1,1.72
15,C=C(C)COc1ccc2cc(-c3nc4ccccc4s3)c(=O)oc2c1,6.22
16,CCc1ccc(C2CC(=O)N3CN(C4CCCCC4)CSC3=C2C#N)cc1 (centres unmarked),64.5
17,Cc1sc2[nH]c(=O)n(-c3ccc(Cl)c(Cl)c3)c(=O)c2c1C,-0.711
18,CC1=C(C(=O)Nc2ccc(Br)cn2)C(c2ccccc2C)C2=C(O)CCCC2=N1 (centres unmarked),2.7
19,N#CC1=C2SCN(Cc3ccco3)CN2C(=O)CC1c1cccs1 (centres unmarked),47.7
20,Cc1ccc2oc(=O)c3cc(C(=O)N4CCC(C)CC4)sc3c2c1,0.809
21,CCc1c(C)sc(NC(=O)COc2ccc(F)cc2)c1C#N,0.777
22,COc1ccc(NC(=O)C2=C(C)NC(=O)NC2c2ccc(OC)cc2)cc1 (centres unmarked),9.5
23,Cc1sc(NC(=O)COc2ccc(Cl)cc2Cl)c(C#N)c1C,1.25
